Experimental data published in paper PMC4336329 (PLoS ONE, 2015).
The whole screen tested about 310,000 compounds, of which about 14,000 (4.5%) showed an effect of 50% or more. The effect is printed as a negative number. Many of the other results were omitted from the sample, so strong results are more common in it than they were.

Biological target: human ether-à-go-go-related gene (hERG) potassium channel (human, UniProt Q12809)
Experiment: primary screen, population patch clamp on CHO cells stably expressing hERG; higher = less effect of the substance
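Also: peak tail current of the secondary pulse compared with the same well before compound.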

Chain of human ether-à-go-go-related gene (hERG) potassium channel (Q12809 whole entry, looked up): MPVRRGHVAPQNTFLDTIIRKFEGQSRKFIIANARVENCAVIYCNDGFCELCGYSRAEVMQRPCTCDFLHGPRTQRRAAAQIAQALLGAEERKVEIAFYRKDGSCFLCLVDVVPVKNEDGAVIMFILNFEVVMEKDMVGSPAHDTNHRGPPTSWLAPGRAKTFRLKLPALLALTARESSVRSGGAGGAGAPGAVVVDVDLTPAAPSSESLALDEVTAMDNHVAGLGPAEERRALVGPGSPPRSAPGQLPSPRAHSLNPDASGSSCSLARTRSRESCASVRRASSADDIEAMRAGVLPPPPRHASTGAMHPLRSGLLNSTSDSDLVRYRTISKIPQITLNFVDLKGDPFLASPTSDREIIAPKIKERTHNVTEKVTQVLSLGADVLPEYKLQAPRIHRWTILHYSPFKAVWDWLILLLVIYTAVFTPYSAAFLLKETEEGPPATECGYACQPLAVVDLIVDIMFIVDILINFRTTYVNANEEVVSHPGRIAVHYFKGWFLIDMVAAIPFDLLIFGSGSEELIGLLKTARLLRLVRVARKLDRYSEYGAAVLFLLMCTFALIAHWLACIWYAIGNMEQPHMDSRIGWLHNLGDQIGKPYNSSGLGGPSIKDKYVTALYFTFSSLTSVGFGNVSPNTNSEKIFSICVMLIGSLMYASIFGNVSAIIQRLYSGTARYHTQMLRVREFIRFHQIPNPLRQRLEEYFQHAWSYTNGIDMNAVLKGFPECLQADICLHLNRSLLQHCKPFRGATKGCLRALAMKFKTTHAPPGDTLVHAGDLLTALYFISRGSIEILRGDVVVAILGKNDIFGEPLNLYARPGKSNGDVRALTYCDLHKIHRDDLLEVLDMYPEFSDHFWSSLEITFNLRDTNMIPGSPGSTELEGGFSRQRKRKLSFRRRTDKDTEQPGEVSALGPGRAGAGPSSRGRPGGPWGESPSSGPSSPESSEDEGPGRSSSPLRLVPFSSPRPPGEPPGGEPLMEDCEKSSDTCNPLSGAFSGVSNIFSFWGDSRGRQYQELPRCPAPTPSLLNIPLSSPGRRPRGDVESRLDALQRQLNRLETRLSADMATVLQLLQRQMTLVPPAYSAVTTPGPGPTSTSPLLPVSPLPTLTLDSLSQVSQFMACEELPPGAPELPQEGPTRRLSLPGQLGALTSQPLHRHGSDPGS

SMILES	hERG current change (%, negative = inhibition) at 10uM
CCOC(=O)C1CCN(C(=O)C2CCN(S(=O)(=O)CC)CC2)CC1	-2.7%
CCCCC1CCCOC(C(=O)NCCNCCO)(C(F)(F)F)C1 (centres unmarked)	6.03%
CCOCCCN(C(=O)c1snc(C(N)=O)c1N)C(C(=O)NC(C)(C)C)c1ccc(Cl)cc1 (centres unmarked)	-33.1%
CN(Cc1nccs1)C(=O)c1ccc(OC2CCN(Cc3ccccn3)CC2)cc1	-11.5%
CCCCCOc1ccc(NC(=O)C(=O)NCC2CCCN2CC)cc1 (centres unmarked)	-77.9%
CCNc1c(NCC)c(=O)c1=O	15.2%
O=C(Nc1ncccc1Cl)C(Sc1ccccc1)c1ccccc1 (centres unmarked)	8.58%
O=C(CN1CCN(S(=O)(=O)c2ccc(Br)cc2)CC1)N/N=C/c1cccnc1	-31.6%
CCCCn1c(SCC(=O)N2CCC(C)CC2)nc2cc(S(N)(=O)=O)ccc21	-30.2%
CC(O)CNC(=O)C1CCN(Cc2ccc(OCc3ccccc3)cc2)CC1.O=C(O)C(=O)O (centres unmarked)	-33.2%
CCN(C(=O)COC(=O)C1CCN(S(=O)(=O)c2ccc3c(c2)OCCO3)CC1)C1CCCCC1	-2.31%
Cc1ccc(-n2ncc3c(NCC4CCCO4)ncnc32)c(C)c1 (centres unmarked)	12.9%
OCCCNc1ncnc2sc(-c3ccccc3)cc12	3.23%
C#Cc1ccc(CN2CCN(CCc3ccccc3)C(CCO)C2)cc1 (centres unmarked)	-58.8%
Cc1ccccc1NC(=O)c1cnn(-c2ccccc2)c1NC(=O)c1ccco1	0.329%
CCOC(=O)C(=NC(C)CC)NNc1cccc(C(F)(F)F)c1 (centres unmarked)	-1.86%
Cc1ccc(N2C(=O)CC(Cc3cccc(C)c3)C2=O)cc1 (centres unmarked)	9.39%
Cc1cccc(NS(=O)(=O)c2ccc(C)c(C(=O)NCC(c3ccccc3)N(C)C)c2)c1 (centres unmarked)	-14.2%
O=C(Nc1ccccc1-c1nc2ccccc2s1)C1=COCCO1	0.377%
O=S(=O)(N/N=C\c1ccc(-c2ccccc2Cl)o1)c1ccccc1	10.4%
COc1ccc(CC(=O)Nc2c3c(nn2-c2cccc(Cl)c2)CS(=O)C3)cc1 (centres unmarked)	-37.1%
Cc1ccc(Cl)cc1NC(=S)N(CCCN1CCN(C)CC1)Cc1ccco1	-52.3%
Cc1c(C)c2ccc(OC(C)C(=O)NC3CCN(Cc4ccccc4)CC3)cc2oc1=O (centres unmarked)	-54.2%

SMILES	hERG current change (%, negative = inhibition) at 10uM
CCN(C(=O)c1cc2c(=O)n3cccc(C)c3nc2n1CCCOC)C1CCCCC1	-44.1%
O=C(Nc1ccc(Oc2ccccc2)nc1)C1CCN(Cc2ccccc2)CC1	-54.9%
Cc1ccc(NC(=S)N(CCCN2CCCC2)Cc2cccn2Cc2ccc(Cl)cc2)cc1C	4.72%
COc1ccc(S(=O)(=O)N2CCOCC2)cc1NC(=O)COc1ncnc2ccccc12	6.62%
CCOc1ccc2nc(NCCNC(=S)NCCCN(C)C)c(C#N)cc2c1	1.89%
CCn1cc(C(=O)NCCCN2CCC(C)CC2)c(=O)c2cc(S(=O)(=O)N3CCOCC3)ccc21	-17.1%
CCCN1CNC(=S)N(CC2CCCO2)C1 (centres unmarked)	5.19%
O=C(Cc1ccccc1[N+](=O)[O-])OCC(=O)N1CCN(c2ccccc2)CC1	-6.16%
CC1(C)CC(=O)C2=C(C1)N(CC1CCCO1)C(=O)C2(NC(=O)c1cccnc1)C(F)(F)F (centres unmarked)	9.64%
Cc1ccccc1C(=O)N1CCN(CCNC(=O)C(=O)Nc2ccc(Br)cc2)CC1	-68.8%
CCOC(=O)N1CCC(Nc2c(N3CCN(c4cccc(C(F)(F)F)c4)CC3)c(=O)c2=O)CC1	-76.8%
COC(=O)CC1=C(C(=O)OC)C2(C(=O)N(C)c3ccccc32)C(C#N)=C(N)O1 (centres unmarked)	14.7%
CCc1ccc(N2CC(C(=O)Nc3ccc(C)c(S(=O)(=O)N4CCOCC4)c3)CC2=O)cc1 (centres unmarked)	-34.6%
Cc1cccc(NC(=O)NC2CC3CCC(C2)N3Cc2ccco2)c1 (centres unmarked)	-2.61%
C/C(Cl)=C\Cn1c(NCCc2ccccc2)nc2c1c(=O)n(C)c(=O)n2C	-9.3%
COc1ccc(OCCC(=O)OCC(=O)NCCc2ccccc2)cc1	6.65%
COc1ccc(CCNC(=O)c2nonc2N)cc1	-15.8%
COc1ccccc1N1CCN(CCC(=O)Nc2ccc3c(c2)OCO3)CC1	-26.7%
CN1CCN(S(=O)(=O)c2cccc(C(=O)Nc3cc(C(F)(F)F)ccc3N3CCCC3)c2)CC1	-1.41%
O=C(CCNC(=O)c1ccc([N+](=O)[O-])cc1)Nc1cccc(S(=O)(=O)N2CCCCCC2)c1	-75.1%
COc1ccc(/C=N/NC(=O)c2cc(OC)c(OC)c(OC)c2)cc1CN1CCc2cc(OC)c(OC)cc2C1C (centres unmarked)	-73.4%
COc1ccc(Cn2c(-c3ccc(OC)cc3)nc3ccccc32)cc1	-36.9%
O=C(O)CCC(=O)Nc1ccccc1C(=O)Nc1ccccc1	15.6%

SMILES	hERG current change (%, negative = inhibition) at 10uM
O=C(Nc1ccccc1)N1CCN(Cc2ccc(Cl)cc2)CC1	-33.8%
O=C(Cn1cc(S(=O)(=O)N2CCN(c3ccccc3F)CC2)c2ccccc2c1=O)NCCCN1CCCCCC1	-61.1%
CCCCNC(=O)c1cc2c(=O)n3cccc(C)c3nc2n(Cc2ccncc2)c1=N	-75.1%
Cc1cccc(NC(=O)/C(=C\c2cccs2)NC(=O)c2ccccc2)c1	-51.7%
C/C=C/c1ccc(OCCn2nnc3ccccc32)c(OC)c1	-2.9%
CCN(CC)CCN(C(=O)CCOc1ccccc1)c1nc2c(F)cc(F)cc2s1.Cl	-8.13%
O=C1c2cccnc2C(=O)N1Cc1ccc(S(=O)(=O)NCc2ccco2)s1	16.2%
O=C(CNC(=O)c1cccs1)N/N=C/c1cccc(Cl)c1	-5.74%
O=C(Cc1ccccn1)c1ccc(O)cc1O	21.5%
CC(=O)Nc1ccc(C(=O)CSc2nc3ccccc3n2CC(=O)N2CCCC2)cc1	11.1%
CCCc1nc(SCC(=O)N2c3ccccc3CC2C)c2c(C)c(C)sc2n1 (centres unmarked)	14.1%
NS(=O)(=O)c1ccc(OC(=O)CNC(=O)OCc2ccccc2)cc1	11%
CCN1CCN(C(=O)CN(c2cc(OC)ccc2OC)S(C)(=O)=O)CC1	16.2%
CCCc1cc(N2CCCC(C(=O)NCc3ccc4c(c3)OCO4)C2)n2ncnc2n1 (centres unmarked)	-78.4%
COc1ccccc1-n1c(=O)oc2ccc(Cl)cc2c1=O	-7.54%
CCCc1nnc(NC(=O)CCC(=O)NC2CCCCCC2)s1	13.7%
COCCOC(=O)c1c(N)n(Cc2ccc(OC)cc2)c2nc3ccccc3nc12	-75.4%
CCOC(=O)N1CCN(C(=O)c2ccccc2N(Cc2ccccc2)S(=O)(=O)c2ccc(OC)cc2)CC1	-26.3%
CCN(CC)C(=S)Nc1ccc(OC(F)F)cc1	-28.6%
CCN(CC)C(=O)COc1ccc(-c2ccccc2)cc1	-36%
CC1(C)O[C@@H]2CC3C4C[C@H](F)C5=CC(=O)C=CC5(C)C4C(O)CC3(C)[C@]2(C(=O)CO)O1 (some centres unmarked)	1.68%
Cc1ccc(NC(=O)CSCC(=O)Nc2cc(Cl)ccc2N2CCN(C)CC2)cc1	-53.1%
CCN(CCn1cccn1)C(=O)C1CCC(=O)N(CCN2CCOCC2)C1 (centres unmarked)	6.14%

SMILES	hERG current change (%, negative = inhibition) at 10uM
CC(=O)Nc1sc2c(c1CN1CCN(c3ccccn3)CC1)CCCC2	-55.3%
CN(C)S(=O)(=O)c1ccc(N2CCCC2)c(C(=O)NNC(=O)c2ccc(F)cc2)c1	15.5%
O=C(Nc1cccc(-c2cn3ccccc3n2)c1)c1cccc(Cl)c1	4.75%
CCOCCOc1nc(C)cc(C)c1S(=O)(=O)c1ccccc1C	-4.15%
COCCNC(=O)C1CC(c2ccc([N+](=O)[O-])cc2)=NO1 (centres unmarked)	-0.798%
CC(C)N(Cc1ccccc1)C(=S)Nc1ccc(F)cc1	-3.42%
O=C(CN1CCC(C(=O)c2ccc(F)cc2)CC1)Nc1ccccc1	-29.7%
O=C(NCCNc1ccc2ccccc2c1)c1cccn2c(=O)c3sccc3nc12	-6.94%
COc1ccc(NC2=CC(=O)CC(C)(C)C2)cc1	7.6%
CCCc1ccc(S(=O)(=O)N2CCN(C(C)C(=O)NCc3ccc(OC)cc3)CC2)cc1 (centres unmarked)	-57.4%
O=C(NCC1CCCO1)C1CCN(C2CCN(CCCC3CCCC3)CC2)CC1 (centres unmarked)	-58%
Cc1cccc(CN2CCN(Cc3ccc4nonc4c3)CC2CCO)n1 (centres unmarked)	-35.6%
Cn1cccc1C(=O)N/N=C/c1c(Cl)cccc1Cl	3.26%
CCOC(=O)c1ccc(-n2c(CN3CCN(CCO)CC3)nc3ccc([N+](=O)[O-])cc3c2=O)cc1	-25.1%
CCOC(=O)/C(C#N)=C/c1cn(CCC(=O)O)nc1-c1ccc(F)cc1	4.24%
CC(C)(C)C1CCC(OCC(O)CN2CCN(c3ccccc3)CC2)CC1.Cl (centres unmarked)	1.42%
CCCc1cc(Nc2ccccc2)n2ncnc2n1	2.69%
Cc1ccc(C)c(NC(=S)NC(C)C(c2ccccc2)N2CCN(C)CC2)c1 (centres unmarked)	-48%
CC(=O)c1cc(Cc2csc(C(C)=O)c2)cs1	2.75%
CCSc1sccc1C1C(C#N)=C(N)N(c2cccnc2)C2=C1C(=O)CC(C)(C)C2 (centres unmarked)	-50.4%
